The values that follow come from PubChem BioAssay AID1457 (National Center for Advancing Translational Sciences (NCATS), 2008).

Out of some 210,000 compounds screened, about 730 (0.35%) were called active. Not shown: some 1% with an inconclusive outcome. Many of the other results were omitted from the sample, so actives are more common in it than they were. Values without a mark were called inactive. Calls follow the shape of the dose curve; as a rule, active = well fitted inhibition curve with a large enough effect; inconclusive = small, poorly fitted or top-dose-only effect; inactive = no such curve, though single readings can be large or run the other way.
Potency is read from the fitted curve at half-maximal effect.

The experiment in a line: qHTS Assay for Identifying the Cell-Membrane Permeable IMPase Inhibitors: Potentiation with Lithium.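 Also: IP1 builds up when IMPase is blocked and the TR-FRET signal falls; nearly all actives have a fitted effect of over 50% in size.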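 As to activity, negative = IMPase inhibition: plate controls were basal vehicle for no effect and high inhibitor control for full effect.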 The conditions noted are these: CHO-M1 cells, IP1 TR-FRET (IP-One), carbachol + lithium; series mostly up to 59.4 µM; activity, negative = IMPase inhibition: at the top concentration. The method, boiled down:
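Readout is a homogeneous TR-FRET IP1 immunoassay (Ex 320, Em 665 and 620), where raised cytosolic IP1 lowers signal. Cells were CHO-M1 treated 30 min at 37C with test compounds plus a little lithium; AC50 values came from Hill-equation fitting.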
On the technique in general: qHTS replaces the single test concentration by a dilution series.
Turning to `CCC(C)[C@@H](N)C(=O)O` (some centres not stated), the “activity, negative = IMPase inhibition” value is -2.45%. On the same count and under the same terms, for `O=C(COC(=O)Cn1cnc2ccccc21)Nc1cccc2c1C(=O)c1ccccc1C2=O` the value was 16.9%.

For the compound `O=C1C=C(c2ccccc2)CCC1`, the “activity, negative = IMPase inhibition” value was 12.3%. The same measure, in the same setting: then `COc1cc(OC)c2c(c1)OC(=O)CC2c1cc(OC)c(OC)c(OC)c1` (configuration not stated), with 23.6%.

For the compound `N#Cc1ccccc1NC(=O)c1cccc(COc2ccc(Cl)cc2Cl)c1`, the Potency was 8.91 µM (active).

With `COc1ccc(-c2nc3cnc(OC)nc3n(Cc3ccc(F)cc3)c2=O)cc1`, the Potency was 5.62 µM (active). As to `C=C/C1=C/Cc2ccccc2[C@H](C[N+](=O)[O-])C(C(=O)OC)(C(=O)OC)C1`, the “activity, negative = IMPase inhibition” value is 17.6%.

For the compound `Cc1ccc(S(=O)(=O)N2CC(=O)Nc3ccccc32)cc1C`, the “activity, negative = IMPase inhibition” value was -2.99% [at 38.3 µM]. Same read-out and setting: then `CCCCC/C=C\C/C=C\C/C=C\CCCCC(=O)NCC(=O)O`, with 4.54%; and `CC(=O)/C(C)=N/O`, with -3.22%.

Consider `O=C1CCC[C@@H]2CC(N3CCCCC3)C[C@@H]3CCN1[C@H]23` (some centres not stated), for which the “activity, negative = IMPase inhibition” value is 16.1%.

As for `Cc1cc2oc(=O)cc(-c3ccccc3)c2c(C)c1-c1ccc(OC(F)(F)F)cc1`, the “activity, negative = IMPase inhibition” value was 13.7%. On the same count and under the same terms, for `COC(=O)CCCC1=CC2=CC(=O)C(C)(OC(=O)c3cccs3)C(=O)C2=CN1c1ccc(CO)cc1` (configuration not stated) the value was -7.18%; for `CCc1ccc(NC2Nc3cc(C)nn3S2)cc1` (configuration not stated), -0.821%.

On to `CN(C)[C@@H]1C(=O)C(C(N)=O)=C(O)[C@@]2(O)C(=O)C3=C(O)c4c(O)ccc(Cl)c4[C@@H](O)[C@H]3C[C@@H]12`, for which the Potency was 3.98 µM (active).

With `CCCCC/C=C\C[C@H](O)/C=C/C=C/C=C/[C@@H](O)CCCC(=O)O`, the “activity, negative = IMPase inhibition” value was 12.9%. Regarding `CC1Cc2cc(/C(O)=C3\C(=O)C(=O)N(CCN4CCOCC4)C3c3ccccc3F)ccc2O1` (configuration not stated), the Potency was 10 µM (active). In the case of `C=C(C)C(=O)c1ccc(F)cc1`, the “activity, negative = IMPase inhibition” value was 17.7%. As for `C=CCC1CCC(=O)N2CCCC12` (configuration not stated), the “activity, negative = IMPase inhibition” value is 8.46%. Regarding `COC(=O)C/C=C/[C@@H](C)[C@H](NC(=O)OCC(Cl)(Cl)Cl)c1ccccc1`, the “activity, negative = IMPase inhibition” value is 3.99%. For `CC(=O)OC1C([N+]2(C)CCCCC2)C[C@H]2C3CC[C@H]4C[C@H](OC(C)=O)C([N+]5(C)CCCCC5)CC4(C)C3CCC12C` (some centres not stated), the “activity, negative = IMPase inhibition” value is 27.8%. `COc1ccc(-c2nc3cnc(N(C)C)nc3n(Cc3cccs3)c2=O)cc1`: the “activity, negative = IMPase inhibition” value was 1.78%. `COc1ccc(-c2nc3c(c4c2C[C@H](c2ccccc2)OC4)CN(S(=O)(=O)c2c(C)noc2C)CC3)c(C)c1`: the “activity, negative = IMPase inhibition” value is 2.36%. `S=c1nccc(-c2cc(Cl)sc2Cl)[nH]1`: the Potency was 11.2 µM (active). `C#CCCOC(=O)N1C2=NC(C(=O)OC)=C(C(=O)OC)[C@@H]3N(C)c4ccc(OC)cc4[C@]23C[C@H]1C(=O)OC`: the “activity, negative = IMPase inhibition” value is -1.69%. On the same count and under the same terms, then `CCOC(=O)C1=C(C(=O)OCC)C(C(=O)OCC)N(S(=O)(=O)C(F)(F)F)c2ccccc21` (configuration not stated), with 2.92%; and `O=c1c(O)c(Br)ccc2c(Br)c(O)c(O)c(O)c12`, with 38.1%. Same read-out and setting: for `COc1ccc(CC(=O)Nc2ccc(C(=O)NC(C)(C)C)cc2)cc1` the value was -3.58%. For `O=C(O)COc1ccc(-c2nccc(-c3cccs3)n2)cc1`, the Potency is 10 µM (active). With `COc1cc(OC)c2c(-c3cccc(-c4cccc(N)c4)c3)cc(=O)oc2c1`, the Potency entry is “inactive”.

`C=CC(C1=CC(=O)C=CC1=O)c1ccc(O)cc1` (configuration not stated): the “activity, negative = IMPase inhibition” value is 38.9%. As for `O=C(CSc1nc2c(cnn2-c2ccc(F)cc2)c(=O)[nH]1)N1CCCCCC1`, the “activity, negative = IMPase inhibition” value was 1.02%. Same read-out and setting: then `COc1cccc(Cn2c(=O)c(C)nc3cnc(Oc4ccccc4)nc32)c1`, with 18.7%.

Regarding `COC(=O)N1C(/C=C/C=C/c2ccc(OC)cc2)=Cc2ccccc2C1CC(C)=O` (configuration not stated), the “activity, negative = IMPase inhibition” value was 5.89%. As to `O=C(C1=C(O)C(=O)N(c2ncccn2)C1c1cccs1)c1ccco1` (configuration not stated), the Potency is 11.2 µM (active). As for `C[C@H]1Cc2c(-c3ccccc3)nc3c(c2CO1)CN(C(=O)C1CC1)CC3`, the “activity, negative = IMPase inhibition” value was 11.8%. Same read-out and setting: for `COC(=O)C1=C(C(=O)OC)[C@@H]2N(C)c3ccccc3[C@@]23C[C@@H](C(=O)OC)N(S(=O)(=O)c2cccs2)C3=N1` the value was 8.96%. With `C=C(C(C)=O)C(O)c1cccs1` (configuration not stated), the “activity, negative = IMPase inhibition” value was -3.84%.

Turning to `C/C=C(\C)C(=O)OC1C(OC(=O)C2(C)OC2C)c2cc3ccc(=O)oc3cc2OC1(C)C` (configuration not stated), the “activity, negative = IMPase inhibition” value was 4.87%. Consider `Cc1cn(C2OC[C@@H](O)[C@@H]2CO)c(=O)[nH]c1=O` (some centres not stated), for which the “activity, negative = IMPase inhibition” value was 31%. On the same count and under the same terms, for `COc1ccc(CC(N)C(=O)NC2C(O)[C@H](n3cnc4c(N(C)C)ncnc43)O[C@@H]2CO)cc1` (some centres not stated) the value was 0.536%; for `C=CCN(CC=C)S(=O)(=O)c1ccc(C(=O)Nc2nc3c(s2)CCc2ccccc2-3)cc1`, 6.49%; for `C[C@H]1Cc2c(COc3ccccc3)nc3c(c2CO1)CN(C(=O)NCc1ccco1)CC3`, -2.19%.

Consider `CCOC(=O)c1ccc(NC2Nc3cc(C)nn3S2)cc1` (configuration not stated), for which the Potency was 10 µM (active). Consider `O=C(Nc1ccnc(-c2ccncc2)n1)c1cccs1`, for which the “activity, negative = IMPase inhibition” value was 5.99%. On the same count and under the same terms, for `COc1cccc([C@@H]2Oc3ccc(Br)cc3C(=O)[C@H]2OC(=O)NCc2ccc3c(c2)OCO3)c1` the value was 9.58%. On the same count and under the same terms, for `COC(=O)C(C(=O)OC)[C@@H](NC=O)c1ccccc1` the value was 8.25%. On the same count and under the same terms, for `COc1cccc(Cn2c(=O)c(-c3cc(F)cc(F)c3)nc3cnc(OC)nc32)c1` the value was 0.937%. Take `COC(=O)CC1c2ccccc2C(Cc2ccc(OC)cc2)=C(C)N1C(=O)OC` (configuration not stated): the “activity, negative = IMPase inhibition” value is 3.73%. For `CSc1ncnc2sc(C)c(C)c12`, the “activity, negative = IMPase inhibition” value was 1.83%. Still for that read-out and setting: for `CC1=C2[C@@H](O)[C@H]([C@@H](C)C(=O)NCCC(C)C)CC[C@@]2(C)C=CC1=O` the value was 2.85%. The same measure, in the same setting: for `C/C=C(\C)C(=O)O[C@H]1CC(C)=C2C(=O)C=C(C)C2[C@@H]2OC(=O)[C@@](C)(OC(=O)C=C(C)C)C21` (some centres not stated) the value was -1.2%.
